Screens as filed in PubChem.
Rows were chosen to be rich in hits. Some 0.53% of all compounds tested hit in one or more screens of this group.
IL2 activator – activators of IL-2. IL-2 activation reporter assay, cell-based qHTS; stimulated with anti-CD3/CD4/CD28 beads; in transgenic mouse T cells. activation, % (series mostly up to about 46 µM). hit rate 0.065% among 360,000. AID 652025; in the data active means activation above about 50%; inconclusive means mostly about 30% to 49%
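Unstimulated transgenic mouse T cells; 60-min compound exposure; bead-based TCR/CD4/CD28 stimulation; 18 h culture, 37 degrees C; dual fluorescence (EGFP, DsRed) plate cytometry.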
Vif-APOBEC3F blk – inhibitors of Vif-A3F interaction; Potency, µM (highest dose often 46.1 µM); hit rate 0.2% among 390,000; HeLa A3F-eYFP + Vif (tagged APOBEC3F with the HIV-1 protein that degrades it), YFP fluorescence increase; further: nearly all actives have a fitted effect of over 65% in size
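Fluorescence increase (Ex 488/Em 500-530) after overnight compound treatment at 37 deg C flags inhibition of Vif-driven A3F-eYFP loss in stable HeLa A3F-eYFP/Vif cells seeded overnight beforehand.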
PKM2 activator – PKM2 (human) enzyme activation. purified PKM2, Kinase-Glo ATP luminescence, activation; response scale: 0% is enzyme alone, no compound. Potency, µM (series often up to 57.5 µM), most hits filed as activators. hit rate 0.34% among 260,000. AID 1631; further: nearly all actives have a fitted effect of over 55% in size
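ATP formation by purified human PK-M2, quantified via coupled luciferase luminescence after 1 h at room temperature with 0.1 mM ADP and 0.5 mM PEP final.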
Vif-APOBEC3G blk – blocks the Vif interaction with human APOBEC3G | Q9HC16 | HeLa A3G-eYFP + Vif (tagged APOBEC3G with the HIV-1 protein that degrades it), YFP fluorescence, overnight | Potency, µM (highest dose often 46.1 µM), most hits filed as inhibitors | hit rate 0.076% among 410,000 | AID 602310; further: nearly all actives have a fitted effect of over 60% in size
Target sequence (Q9HC16 whole entry, looked up): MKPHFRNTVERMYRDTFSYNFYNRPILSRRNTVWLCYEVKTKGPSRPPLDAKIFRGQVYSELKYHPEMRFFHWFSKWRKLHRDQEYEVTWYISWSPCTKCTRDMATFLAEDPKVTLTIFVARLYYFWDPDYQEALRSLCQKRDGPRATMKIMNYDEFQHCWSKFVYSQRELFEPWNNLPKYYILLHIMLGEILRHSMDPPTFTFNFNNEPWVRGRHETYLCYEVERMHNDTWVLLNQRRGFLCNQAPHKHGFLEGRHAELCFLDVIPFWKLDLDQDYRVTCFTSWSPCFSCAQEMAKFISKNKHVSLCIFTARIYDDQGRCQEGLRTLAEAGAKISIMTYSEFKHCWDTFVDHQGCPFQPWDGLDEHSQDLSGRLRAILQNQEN
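HeLa cells stably expressing Vif and C-terminally eYFP-tagged A3G, seeded overnight at 37 deg C, then exposed to compound by pintool overnight at 37 deg C. Rise in yellow fluorescence (Ex 488/Em 500-530, Acumen) marks blocked Vif-driven A3G degradation.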
A number is an active result; n = inactive; u = inconclusive; x = no result shown; [ ] = another dose, or the depositor's remark. Unless noted, the call rests on the fitted dose curve; in most records, active means well fitted curve in the direction sought with a large enough effect; inconclusive means small, poorly fitted or top-dose-only effect, or another doubt; inactive means no such curve, though single readings can be large; an effect the other way counts as inactive or inconclusive.

SMILES	IL2 activator	Vif-APOBEC3F blk	PKM2 activator	Vif-APOBEC3G blk
O=C(N=c1ccn(-c2nc3ccccc3nc2NS(=O)(=O)c2ccc(Cl)cc2)cc1)c1cccs1	244	7.9µM	n	n
C(=C\c1ccnc2ccccc12)/c1ccc(N2CCOCC2)cc1	x	x	x	n
COc1cccc(CNC(=O)C2CCN(C(=O)N3CCOc4ccc(Cl)cc43)CC2)c1OC	x	n	x	n
COC(=O)CCN(C1CCCCC1)S(=O)(=O)c1ccc(S(=O)(=O)N2CCCCC2)cc1	n	n	28.2µM	n
CNc1c([N+](=O)[O-])cnn1-c1ccc(Cl)cc1Cl	n	n	11.2µM	n
CCOc1cccc2sc(NC(=O)c3ccc(S(=O)(=O)N4CCCCC4)cc3)nc12	x	n	x	n
COC(=O)c1ccc(COc2cccn3c(N(C)C(=O)CCC4CCCC4)c(C)nc23)cc1	n	x	x	n
CCOc1ccccc1C1CC(c2cccs2)=NN1S(C)(=O)=O (stereo unspecified)	n	31.6µM	n	n
O=[N+]([O-])c1ccccc1S(=O)(=O)N1CCN(c2nc(-c3cccs3)nc3ccccc23)CC1	x	x	x	n
CSCC[C@H](NC(=O)[C@H](Cc1ccccc1)n1c(=O)[nH]c2ccccc2c1=O)C(=O)N1CCC[C@@H]1C(=O)O	n	n	n	10µM
CCC1=Nc2cc(C(=O)NC3CCCC3)ccc2Sc2ccc(Cl)cc21	x	n	x	u
COc1cc(N2CCCC2)c(OC)cc1/C=C(/C#N)c1cccc(F)c1	n	u	n	5.01µM
O=C(O)c1ccccc1NS(=O)(=O)c1cccc(C(F)(F)F)c1	n	n	n	n
S=C(NCc1ccc(Cl)cc1)Nc1ccncc1	n	n	n	n
COc1ccccc1N1CCN(S(=O)(=O)c2cc3c(cc2C)NC(=O)CO3)CC1	n	n	n	n
CS(=O)(=O)N1CCN(C(=O)Cc2cccs2)CC1	n	n	n	n
C/C(=N\Nc1nc(C)cc(-c2ccccc2)n1)c1ccc(F)cc1	n	20µM	n	n
CCOc1ccc(-n2c(SCC(=O)c3ccccc3)nc3c([nH]c4ccccc43)c2=O)cc1	x	n	x	n
COc1ccccc1N1N=C(c2ccc([N+](=O)[O-])cc2)CC1c1ccccc1 (stereo unspecified)	n	n	n	2.51µM
CC(=O)Nc1ccc(OCC(O)Cn2c(C(C)C)nc3ccccc32)cc1 (stereo unspecified)	72	n	n	n
CCOc1ccc(NC(=O)/C(C#N)=C\c2ccc(N3CCCC3)c(C)c2)cc1	174.0	11.2µM	x	u
CC1CCCC(C)N1C(=O)COC(=O)c1ccco1 (stereo unspecified)	n	n	x	n
COCCCNC(=O)c1sc2nc(C)c(C(=O)Nc3ccc(C)cc3C)c(-c3ccc(Cl)cc3)c2c1N	x	n	x	n
COc1ccc(OC)c(/C=C/c2nc3ccccc3nc2C)c1	x	x	x	n
CCCCN1C(=O)/C(=C2/Sc3ccc(OC)cc3N2CC)SC1=S	118.4	n	n	n
SMILES	IL2 activator	Vif-APOBEC3F blk	PKM2 activator	Vif-APOBEC3G blk
CNc1ccc(/C=C(\C#N)C(=O)Nc2ccccn2)cc1[N+](=O)[O-]	86.6	u	n	n
O=C(c1cc(-c2ccccn2)nc2ccc(Br)cc12)N1CCN(S(=O)(=O)c2ccccc2)CC1	n	u	25µM	n
N#Cc1c(C(F)(F)F)cc(-c2ccc(F)cc2)nc1SCC(=O)Nc1ccccc1	x	n	x	n
C=CCN1C(=O)/C(=C2/Sc3ccc(OC)cc3N2C)SC1=Nc1ccc(OC)cc1	x	x	n	x
CCN(CC)c1ccc(/C=C2\SC(N)=NC2=O)cc1	n	u	n[11.5 µM]	8.91µM
Cc1ccccc1-c1noc(-c2ccc(N3CCCC3)c([N+](=O)[O-])c2)n1	x	n	x	n
CCC1=Nc2cc(C(=O)NCc3ccco3)ccc2Sc2ccccc21	n	n	17.8µM	u
O=C(/C=C/c1ccco1)NCC(=O)N/N=C/c1ccc(Cl)cc1	n	n	n	n
COc1cccc(CNC(=O)C2CCN(S(=O)(=O)c3ccc(C)cc3)CC2)c1	n	n	x	n
COc1cc(/C=C2\SC(=S)N(NC(=O)c3ccccc3O)C2=O)ccc1O	n	11µM	x	n
COc1ccc(S(=O)(=O)N2CCN(C(=O)NCc3ccc(C)cc3)CC2)cc1	n	n	7.1µM	n
CCCCCCC[n+]1ccc(/C=C/c2c(C)[nH]c3ccccc23)c2ccccc21	x	x	x	n
N#Cc1ccccc1NC(=O)CSc1nc(-c2ccccc2)cc(C(F)(F)F)c1C#N	x	11.2µM	x	n
Cc1cc2c(cc1S(=O)(=O)Nc1cccc(C#N)c1)OCC(=O)N2	x	n	x	n
CCCCNc1c2c3c(cccc3n(C)c1=O)C(=O)c1ccccc1-2	n	u	n	n
Cc1ccc(NC(=O)CSc2nc(-c3ccccc3Cl)nc3cc(=O)[nH]n23)c(C)c1	x	n	x	n
N#C/C(=C/c1ccc(N2CCOCC2)o1)c1ccc(Br)cc1	n	x	14.1µM	u
CCc1cccc(NC(=O)C2CCC(CNS(=O)(=O)c3ccc4c(c3)CCCC(=O)N4)CC2)c1 (stereo unspecified)	x	n	x	n
COc1cc(C#Cc2c(C=O)n(C)c3ccccc23)cc(OC)c1	51	n	x	n
COCCCN1CN=C(NS(=O)(=O)c2ccc(NC(C)=O)cc2)NC1	x	n	x	n
Cc1cc(=O)n(CC(=O)Nc2ccc([N+](=O)[O-])cc2)c(-n2nc(C)cc2C)n1	x	n	x	n
O=C(N=c1ccn(-c2nc3ccccc3nc2NS(=O)(=O)c2ccc(Cl)cc2)cc1)c1ccccc1Cl	x	x	n	x
C=C(/C=C/c1ccc(N(C)C)cc1)c1nc2ccccc2s1	x	x	x	11.2µM
CCc1ccc2nc(SCC(=O)Nc3ccccc3N3CCOCC3)c(C#N)cc2c1	n	10µM	n	u
COc1cc(/C=C2\CC/C(=C\c3cc(OC)c(O)c(OC)c3)C2=O)cc(OC)c1O	n	n	n	n
SMILES	IL2 activator	Vif-APOBEC3F blk	PKM2 activator	Vif-APOBEC3G blk
CCN(C(=O)CN1C(=O)COc2ccc(S(=O)(=O)N3CCOCC3)cc21)c1cccc(C)c1	x	n	x	n
COC(=O)CSc1nc(C)cc(C(F)(F)F)c1C#N	n	n	n	n
Cc1ccc(-c2nn(-c3ccccc3)cc2C(=O)O)o1	x	x	n	x
CCc1cccc(C)c1NC(=O)CCS(=O)(=O)c1ccc2c(c1)oc(=O)n2C	x	n	x	n
O=[N+]([O-])c1ccc(N/N=C/c2c[nH]c3ccccc23)c(S(=O)(=O)Nc2ccc(Cl)cc2)c1	n	25.1µM	n	u
Cc1c(Cl)cccc1-c1ccc(/C=C(\C#N)c2nc3ccccc3[nH]2)o1	x	12.6µM	x	u
CCOC(=O)Cn1c(=O)c(-c2cc(Br)ccc2N)nc2ccccc21	151.8	11.2µM	n	n
COC(=O)c1ccc(NC(=O)C(C)Sc2nc(=O)cc(N)n2CCc2ccccc2)cc1 (stereo unspecified)	x	n	x	n
COc1cccc(/C=C(/C#N)c2ccc(F)cc2)c1OCc1cccc(C(=O)O)c1	n	n	n	n
CCOc1ccc(CNCc2c(C(=O)O)c(C)n(Cc3ccc(F)cc3Cl)c2C)cc1	x	n	x	n
Cc1ccc2nc(/C(C#N)=C/c3ccc(-c4ccc(F)cc4F)o3)[nH]c2c1	x	u	x	11.2µM
CCOC(=O)c1ccoc1CSCC(=O)N1CCN(S(=O)(=O)c2ccc(C)cc2)CC1	n	n	25.1µM	n
